tested on: HT29 RNF43 G659fs (RNF43 659mut, CRISPR-edited); experiment: cell viability activity relative to DMSO (negative = inhibition); higher = more viable cells (less growth inhibition); conditions: 5 µM; 96 h
Description: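 Broad Repurposing Library primary screen at a single dose of 5 uM. HT29 sg-Ctrl and HT29 RNF43 G659fs CRISPR-edited isogenic cells were seeded at 2500 cells/well in 384-well plates in duplicate and treated for 96 h. Viability was read by CellTiter-Glo and reported as % activity relative to DMSO, with MG132 as the positive control (negative = growth inhibition).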

Row | SMILES | cell viability activity [%]
1 | CN(C)C(=O)C(CCN1CCC(O)(c2ccc(Cl)cc2)CC1)(c1ccccc1)c1ccccc1 | -67.6
2 | CCCCc1ccc2[nH]c(NC(=O)OC)nc2c1 | -66.1
3 | NS(=O)(=O)OC[C@@H]1C[C@@H](n2ccc3c(N[C@H]4CCc5ccccc54)ncnc32)C[C@@H]1O | -78
4 | CC1(C)CC(=O)c2c(C(F)(F)F)nn(-c3ccc(C(N)=O)c(N[C@H]4CC[C@H](O)CC4)c3)c2C1 | -86.4
5 | CC[C@H](CC#N)OC(=O)N[C@@H](C)c1cccc(NC(=O)Nc2ccc(-c3cnco3)c(OC)c2)c1 | -66.2
6 | COc1ccc(NC(=O)c2ccc(-c3ccc(-c4noc(C)n4)cc3C)cc2)cc1OCCN(C)C | -93.7
7 | c1ccc2c(CCNc3ccc(Nc4ccncc4)cc3)c[nH]c2c1 | -93.4
8 | Cc1ccc(-n2nc(C(C)(C)C)cc2NC(=O)NCc2cc(F)ccc2Oc2ccc3c(cnn3CCO)c2)cc1 | -36.7
9 | CN(Cc1cnc2nc(N)nc(N)c2n1)c1ccc(C(=O)N[C@@H](CCC(=O)O)C(=O)O)cc1 | -67.9
10 | CC(C)(N)c1cc(C(=O)N[C@@H]2CCc3ccc(Oc4ccnc5c4CCC(=O)N5)cc3C2)cc(C(F)(F)F)c1 | -57.8
11 | COCCN1CCN(Cc2ccc(-c3n[nH]c4c3C(=O)c3c(NC(=O)NN5CCOCC5)cccc3-4)cc2)CC1 | -78.2
12 | CCCCCC(O)c1cccc(OCc2ccc3ccccc3n2)c1 (centres undefined) | -71.3
13 | Cc1cc(Nc2cc(N3CCN(C)CC3)nc(/C=C/c3ccccc3)n2)n[nH]1 | -74.6
14 | CC(C)C[C@H](NC(=O)CNC(=O)c1cc(Cl)ccc1Cl)B(O)O | -94.3

Source: the supplement of paper PMC9177965
